Structures are written as SMILES. Results filed as inconclusive are left out. Entries that show only a call come without a potency. Values without a mark were called inactive. Calls of active or inactive are those of the source. Calls come from the whole dose curve; as a rule, active = well fitted cell-killing curve with a large enough effect; inconclusive = small, poorly fitted or top-dose-only effect; inactive = no such curve, though single readings can be large or run the other way.
Potency is the fitted concentration of half-maximal effect.

The nature of the assay: qHTS of pediatric cancer cell lines to identify multiple opportunities for drug repurposing: Primary screen for Saos-2 cells (AID 1347097). Note: nearly all actives have a fitted effect of over 40% in size. To be noted: Saos-2 viability, CellTiter-Glo ATP luminescence, 48 h; series mostly up to 46 µM. An excerpt:
Drug repurposing or repositioning has been offered as a strategy for drug development in oncology programs. This approach has special potential for childhood cancers and other rare or orphan diseases, where the expected return on new drug development has been a disincentive to pharmaceuticals. […] In this project we exploit the poly-pharmacology of drugs to discover new indications via phenotypic screening of a panel of 19 well-characterized cell lines derived from solid tumors seen in children and adolescents. The goal is to identify approved drugs with previously unrecognized anticancer properties that has the potential to reveal new mechanisms and biological processes involved in carcinogenesis or drug resistance. We employed a titration-based paradigm (quantitative high-throughput screening or qHTS), where all compounds were tested at multiple concentrations for their effect on cell viability. Concentration-response curves (CRCs) were derived directly from the primary screen, and both potency and efficacy values were used to identify compounds with robust bioactivity profiles. We screened the NIH Chemical Genomics Center (NCGC) Pharmaceutical Collection (NPC) and Mechanism Interrogation Plate (MIPE) small molecule collections of approved and investigational compounds against these cell lines; and measured metabolically active cells after 48 hours of compound treatment as a proxy for cell viability. […] Assay Submitter: Nathalia J. Martinez, National Center for Advancing Translational Sciences, National Institutes of Health, Rockville, MD, USA; email: natalia.martinez@nih.gov Shen, M et al. Quantitative high-throughput phenotypic screening of pediatric cancer cell lines identifies multiple opportunities for drug repurposing. Oncotarget 2017 Dec 19;9(4):4758-4772. PMID 29435139.
The cells were obtained from University of North Carolina (UNC), Pediatric Preclinical Testing Program (PPT), and Coriell Institute (CI). qHTS cell viability assay: Cells were assayed in growth media at a density of 500-1,000 cells/well. Five microliters of cells were dispensed into 1,536-well, white, solid-bottom, TC-treated plates (Greiner Bio One) using a multidrop dispenser and incubated at 37 degrees C, 5% CO2, under a humidified atmosphere for 5 hours. Twenty-three nanoliters of compounds and controls (neutral control DMSO or positive control bortezomib at final concentration of 2.3 µM) were subsequently transferred by Kalypsys pintool. For primary screens, the MIPE collection was tested at 11-point dilutions (final concentrations range from 0.78 nM to 46 µM) and the NPC collection at 8-point dilutions (final concentrations range from 0.59 nM to 46 µM). Compounds tested in follow-up screens were assayed at 11-point dilutions. Cells were incubated for 48 hours, followed by addition of 3 µL of CellTiter-Glo (Promega). After a 15 min incubation at room temperature, samples were analyzed for luminescence intensity using a ViewLux High-throughput CCD imager equipped with clear filters.
A general note: qHTS replaces the single test concentration by a dilution series.
On to `CCCN(CCC)C(=O)C(CCC(=O)O)NC(=O)c1ccccc1` (stereo not given), for which the Potency entry was “inactive”.
Same read-out and setting: with `NC(=O)N1c2ccccc2C=Cc2ccccc21` the entry was “inactive”.
Still for that read-out and setting: with `O=C(O)CN(CCN(CC(=O)O)CC(=O)O)CCN(CC(=O)O)CC(=O)O` the entry was “inactive”; with `CCN(CC)CCNC(=O)c1cc(S(C)(=O)=O)ccc1OC`, “inactive”.
The same measure, in the same setting: with `FC(F)(F)c1ccccc1-n1ccnc1` the entry was “inactive”; with `Cc1nc2c([nH]1)c(=O)n(C)c(=O)n2Cc1ccco1`, “inactive”; with `COC(=O)[C@H]1[C@H]2C[C@@H]3c4[nH]c5cc(OC)ccc5c4CCN3C[C@H]2C[C@@H](OC(=O)c2cc(OC)c(OC)c(OC)c2)[C@@H]1OC`, 23.7 µM (active).
Regarding `CCN(Cc1ccncc1)C(=O)C(CO)c1ccccc1` (stereo not given), the Potency entry is “inactive”.
Still for that read-out and setting: with `NC(=O)c1ncn([C@@H]2O[C@H](CO)[C@@H](O)[C@H]2O)c1O` the entry was “inactive”; with `CC(C)NCC(O)c1cc(O)cc(O)c1` (stereo not given), “inactive”; with `CN1C(=O)CC[C@H]1c1cccnc1`, “inactive”.
Regarding `C[N+](C)(C)CCCCCCCCCC[N+](C)(C)C`, the Potency entry was “inactive”.
With `CCn1ccnc1CC1COc2ccccc2O1` (stereo not given), the Potency result is “inactive”.
For `CCN1CCC[C@H]1CNC(=O)c1c(O)c(Cl)cc(Cl)c1OC`, the Potency result was “inactive”.
Still for that read-out and setting: with `CCCCNc1c(C(=O)OCC)c(C)nc2c1cnn2CC` the figure was 26.6 µM (active).
On the same count and under the same terms, with `CN(C)C(=O)Oc1ccc[n+](C)c1` the entry was “inactive”; with `CCOC(=O)C1=C(C)NC(C)=C(C(=O)OC)C1c1cccc(Cl)c1Cl` (stereo not given), “inactive”; with `CCCC(C(=O)OCCN(CC)CC)(c1ccccc1)c1ccccc1`, 26.6 µM (active).
The same measure, in the same setting: with `CCN(CC)CCNC(=O)c1ccc(NC(C)=O)cc1` the entry was “inactive”; with `COc1ccc(CCN(C)CCCC(C#N)(c2cc(OC)c(OC)c(OC)c2)C(C)C)cc1OC` (stereo not given), “inactive”; with `CN(C)[C@@H]1C(=O)C(C(N)=O)=C(O)[C@@]2(O)C(=O)C3=C(O)c4c(O)ccc(Cl)c4[C@@H](O)[C@H]3C[C@@H]12`, “inactive”.
As for `Cc1ccc(S(=O)(=O)NC(=O)NN2CCCCCC2)cc1`, the Potency result was “inactive”.
As to `NC(=Nc1ccccc1)Nc1ccccc1`, the Potency result was “inactive”.
Same read-out and setting: with `CN(C)CC[C@@H](c1ccc(Br)cc1)c1ccccn1` the entry was “inactive”.
`NCCCNCCSP(=O)(O)O`: the activity change, negative = cytotoxic is -20.9% [at 9.22 µM].
As for `Brc1c(NC2=NCCN2)ccc2nccnc12`, the Potency result was “inactive”.
The same measure, in the same setting: next, `CNCCC(Oc1ccccc1OC)c1ccccc1` (stereo not given): “inactive”; `C[n+]1cc2c3c(ccc2c2ccc4cc5c(cc4c21)OCO5)OCO3`: 4.11 µM (active); `c1cnc(N2CCN(Cc3ccc4c(c3)OCO4)CC2)nc1`: “inactive”.
The same measure, in the same setting: next, `C[C@H](CS)C(=O)N1CCC[C@H]1C(=O)O`: “inactive”.
As to `C[C@]12CCC(=O)C=C1CC[C@@H]1[C@@H]2CC[C@@]2(C)[C@H]1CC[C@]2(O)C(=O)CO`, the Potency result is “inactive”.
The same measure, in the same setting: next, `C[N+](C)(C)CCOC(N)=O`: “inactive”.
Turning to `CC(=O)OCC1=C(C(=O)O)N2C(=O)[C@@H](NC(=O)Cc3cccs3)[C@H]2SC1`, the Potency result is “inactive”.
Same read-out and setting: next, `COC(=O)C1=C(C)NC(C)=C(C(=O)OCCN(C)Cc2ccccc2)C1c1cccc([N+](=O)[O-])c1` (stereo not given): 29.9 µM (active); `CCCN1C[C@H](CSC)C[C@@H]2c3cccc4[nH]cc(c34)C[C@H]21`: “inactive”.
In the case of `CCN(CC)CCCN(c1ccccc1)C1Cc2ccccc2C1`, the Potency entry was “inactive”.
On the same count and under the same terms, next, `Cc1ccc(/C(=C\CN2CCCC2)c2ccccn2)cc1`: “inactive”; `CC[N+](C)(C)c1cccc(O)c1`: “inactive”; `O=C(CCNNC(=O)c1ccncc1)NCc1ccccc1`: “inactive”.
The same measure, in the same setting: with `C[N+](C)(C)CCOC(=O)CCC(=O)OCC[N+](C)(C)C` the entry was “inactive”.

The values are drawn from PubChem BioAssay (NCATS).
